Experimental findings from PubChem BioAssay are described below.

For part of these data: Measured potencies and affinities stand elsewhere. The source made the active and inactive calls.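 How the source made its calls: active means luciferase signal above three times the same-plate solvent-only control wells; inactive means the rest.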

For assay [1], the target named is Mitogen-activated protein kinase 7 (Homo sapiens) (UniProt Q13164). The assay can be described thus: ERK5 transactivation activators in reporter cells, primary screen, cell-based, HTS (AID 1508626).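 Further: luciferase driven by Gal4-ERK5 fusion binding five Gal4 sites before minimal TATA.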 The note with it: HeLa Gal4-ERK5 transactivation, 18 h, at 5 µM, stronger effect = higher value.
Assay [2] is described as follows: rescue of polyQ-huntingtin neuronal dysfunction in worms, whole organism, C. elegans mechanosensory neurons, N-terminal huntingtin (AID 1599). The settings on record: touch response, stronger effect = higher value.
Assay [3] can be described thus: inhibitors of polyQ protein aggregation (AID 1604). The note with it: polyglutamine-induced protein aggregation inhibition assay; stronger effect = higher value; tested at 2.5 µM.
A short description of assay [4]: enhancers of glutamate uptake in motor neurons, MN-1 cell line (AID 1612).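 Further: tested at 1 µM final; 0% = mean of DMSO vehicle wells on each plate; positive means more glutamate uptake than control and negative means less.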 The settings on record: MN-1 motor neuron cells, stronger effect = higher value.
Assay [5] is described as follows: reducers of polyQ inclusions in PC12 cells, cell-based, NGF-treated PC12, GFPQ80 (AID 1614).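 Further: lower means fewer inclusions and 0 means no inclusions at all.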 The note with it: PC12 NGF-treated GFP-polyQ80 inclusion reduction.
A short description of assay [6]: suppressors of polyglutamine aggregation in yeast, 75Q-TubH (AID 1616). The note with it: S. cerevisiae 75Q-TubH polyglutamine aggregation suppression; stronger effect = higher value.

Sequence of Mitogen-activated protein kinase 7 (Homo sapiens) (Q13164 whole entry, looked up, the tested form may be a part): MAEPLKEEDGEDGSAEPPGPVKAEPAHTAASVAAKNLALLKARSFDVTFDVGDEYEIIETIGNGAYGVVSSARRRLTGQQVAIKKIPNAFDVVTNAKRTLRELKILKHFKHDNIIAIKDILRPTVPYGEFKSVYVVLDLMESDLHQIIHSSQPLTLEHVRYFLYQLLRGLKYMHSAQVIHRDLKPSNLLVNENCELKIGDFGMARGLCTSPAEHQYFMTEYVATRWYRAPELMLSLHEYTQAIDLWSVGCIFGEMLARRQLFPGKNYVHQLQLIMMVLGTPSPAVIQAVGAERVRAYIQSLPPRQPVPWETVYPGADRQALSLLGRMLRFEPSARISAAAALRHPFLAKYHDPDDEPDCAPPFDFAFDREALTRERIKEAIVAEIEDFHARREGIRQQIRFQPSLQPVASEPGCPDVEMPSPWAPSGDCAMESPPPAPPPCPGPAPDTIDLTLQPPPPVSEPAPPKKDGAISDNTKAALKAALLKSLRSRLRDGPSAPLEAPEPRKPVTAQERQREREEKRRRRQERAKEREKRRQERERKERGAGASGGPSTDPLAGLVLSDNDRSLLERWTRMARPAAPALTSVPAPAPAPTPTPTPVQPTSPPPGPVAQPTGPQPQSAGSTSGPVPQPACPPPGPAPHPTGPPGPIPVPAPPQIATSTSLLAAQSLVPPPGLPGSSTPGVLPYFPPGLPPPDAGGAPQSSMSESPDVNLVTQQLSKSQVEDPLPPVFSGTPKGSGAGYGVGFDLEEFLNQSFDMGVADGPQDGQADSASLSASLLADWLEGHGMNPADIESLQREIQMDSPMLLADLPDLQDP

`COc1cc2oc3cc(OC)c(OC)c(CC=C(C)C)c3c(=O)c2c(OC)c1CC=C(C)C`: in assay [1], the luciferase signal is 164 AU (inactive).

Take `C[C@@H]1O[C@@H](O[C@H]2[C@H](Oc3cc(O)c4c(=O)cc(-c5ccc(O)cc5)oc4c3)O[C@H](CO)[C@@H](O)[C@@H]2O)[C@H](O)[C@H](O)[C@H]1O`: the luciferase signal in assay [1] is 56 AU (inactive).

Consider `COc1ccc2c(c1)O[C@H]1c3ccc(OC)cc3OC[C@@H]21`, for which, in assay [1], the luciferase signal was 68 AU (inactive).

Turning to `COc1ccc2oc3ccccc3c(=O)c2c1`, in assay [1], the luciferase signal is 88 AU (inactive).

As to `COc1cc2oc3cc(OC)c(OC)c(CC=C(C)C)c3c(=O)c2c(O)c1CC=C(C)C`, the luciferase signal in assay [1] is 72 AU (inactive).

Turning to `O=c1cc(-c2ccccc2O)oc2cc(O)ccc12`, the luciferase signal in assay [1] is 112 AU (inactive).

With `O=c1cccc2ccc(O)c(O)c2c1O`, the luciferase signal in assay [1] is 44 AU (inactive).

In assay [2], `O=c1ccn([C@@H]2O[C@H](COP(=O)(O)OP(=O)(O)OP(=O)(O)O)[C@@H](O)[C@H]2O)c(=O)[nH]1` returned a rescue above control of 2.48. Moreover, the inhibition of aggregation in assay [3] came out at 60.6%. Moreover, the glutamate uptake change in assay [4] stood at 11.8%. In assay [5], this molecule yielded an inclusion score of 2. Moreover, the aggregation suppression score in assay [6] is 1.14. For the same molecule, the luciferase signal in assay [1] is 36 AU (inactive).

As for `O=C1C=CC(=O)c2c(O)c(Cl)c(Cl)c(O)c21`, the luciferase signal in assay [1] is 12 AU (inactive).

Regarding `CC(=O)OCC(OC(C)=O)C(OC(C)=O)C(OC(C)=O)C(OC(C)=O)C(COC(C)=O)OC(C)=O` (centres undefined), the luciferase signal in assay [1] is 80 AU (inactive).

With `O=C(O)/C=C/C=C/c1ccc2c(c1)OCO2`, in assay [1], the luciferase signal was 24 AU (inactive).

For `COc1ccc(-c2cc(=O)c3c(OC)c(OC)c(OC)cc3o2)cc1OC`, the luciferase signal in assay [1] was 36 AU (inactive).

For `CC(=O)O[C@H]1CC[C@@]2(C)C(C[C@@H](OC(C)=O)[C@@]3(C)C4=CC(=O)O[C@@H](c5ccoc5)[C@]4(C)CCC23)C1(C)C` (some centres undefined), the luciferase signal in assay [1] is 28 AU (inactive).

In the case of `CC(=O)Oc1ccc2c(c1C(C)C)CCC1C(C)(C)CCC[C@]21C` (some centres undefined), in assay [1], the luciferase signal was 20 AU (inactive).

With `O=S(=O)(O)c1cc(N=C=S)ccc1/C=C/c1ccc(N=C=S)cc1S(=O)(=O)O`, the luciferase signal in assay [1] is 52 AU (inactive).

Take `Cc1c(S(=O)(=O)O)oc2c1C(=O)C(=O)c1c-2ccc2c1CCCC2(C)C`: the luciferase signal in assay [1] is 48 AU (inactive).

Consider `O=C(O)c1ccc2c(c1)OCO2`, for which, in assay [1], the luciferase signal is 48 AU (inactive).

Regarding `O=C(/C=C/c1ccc(O)cc1)c1ccccc1O`, in assay [1], the luciferase signal is 96 AU (inactive).

Regarding `COc1cc(OC)c2c(=O)c(O)c(-c3ccc(OC)c(OC)c3)oc2c1`, the luciferase signal in assay [1] is 64 AU (inactive).

Molecule `CC(C)Oc1ccc2c(=O)cc(-c3ccccc3)oc2c1` gave a rescue above control in assay [2] of 6.51. In addition, the inhibition of aggregation in assay [3] came out at 12.7%. Besides, the glutamate uptake change in assay [4] is -13.2%. For the same molecule, in assay [5], the inclusion score amounted to 2. The molecule also yielded an aggregation suppression score in assay [6] of 0.599.

`NC(COCc1ccccc1)C(=O)O` (centres undefined): the rescue above control in assay [2] was found to be 1.64. Besides, the inhibition of aggregation in assay [3] worked out at 85.8%. The glutamate uptake change in assay [4] stood at 3.63%. In assay [5], this molecule yielded an inclusion score of 2. The same molecule had an aggregation suppression score in assay [6] of 1.4.

With `C[N+]1(C)C2CC(OC(=O)[C@@H](CO)c3ccccc3)CC1C1OC12` (some centres undefined), the rescue above control in assay [2] was -0.68. Besides, the inhibition of aggregation in assay [3] is 47.9%. The glutamate uptake change in assay [4] is -7.1%. The molecule also had an inclusion score in assay [5] of 2. In addition, the aggregation suppression score in assay [6] amounted to 1.44.

As to `CC(=O)N[C@@H]1[C@@H](C(O)[C@H](O)CO)O[C@](O)(C(=O)O)C[C@@H]1O` (some centres undefined), in assay [2], the rescue above control was -7.75. Moreover, the inhibition of aggregation in assay [3] is -20.4%. The glutamate uptake change in assay [4] is 11.8%. Further, the inclusion score in assay [5] amounted to 2. In assay [6], this molecule had an aggregation suppression score of 0.464.

In the case of `CC1CCC2(OC1)OC1CC3C4CC[C@H]5C[C@@H](O)CC[C@]5(C)C4CC(=O)[C@]3(C)C1C2C` (some centres undefined), the rescue above control in assay [2] was -2.31. In assay [3], the inhibition of aggregation stood at 27.8%. In assay [4], the glutamate uptake change was determined as 2.67%. Besides, the inclusion score in assay [5] turned out to be 2. This molecule also displayed an aggregation suppression score in assay [6] of 1.27.

In turn, `CC1(C)C2CC[C@]3(C)C(C(=O)C=C4[C@H]5C[C@@](C)(C(=O)O)CC[C@]5(C)CC[C@]43C)[C@@]2(C)CC[C@@H]1O` (some centres undefined) gave a rescue above control in assay [2] of 0.7. Moreover, in assay [3], the inhibition of aggregation was 25.5%. The glutamate uptake change in assay [4] is -60.4%. For the same molecule, the inclusion score in assay [5] amounted to 2. The aggregation suppression score in assay [6] is 0.949.

On to `CC(=O)OCC(=O)[C@@]1(O)[C@H](C)CC2C3CCC4=CC(=O)C=C[C@]4(C)[C@@]3(F)[C@@H](O)C[C@@]21C` (some centres undefined), for which, in assay [2], the rescue above control is 1.81. The inhibition of aggregation in assay [3] came to 69.4%. For the same molecule, the glutamate uptake change in assay [4] is 20.3%. Besides, in assay [5], the inclusion score was determined as 2. The same molecule displayed an aggregation suppression score in assay [6] of 1.32.

In assay [2], `CC(C)CC(NC(=O)CCN)C(=O)O` (centres undefined) came in with a rescue above control of 6.33. The inhibition of aggregation in assay [3] worked out at 57.6%. Further, the glutamate uptake change in assay [4] worked out at 14.1%. The same molecule returned an inclusion score in assay [5] of 2. Moreover, the aggregation suppression score in assay [6] is 1.32.

Consider `CC(=O)O[C@@H]1CC2C(C)(C)C(=O)C=C[C@]2(C)C2CC[C@@]3(C)[C@H](c4ccoc4)OC(=O)[C@H]4O[C@]43[C@@]21C` (some centres undefined), for which the rescue above control in assay [2] is -3.01. Further, in assay [3], the inhibition of aggregation was found to be 36%. For the same molecule, the glutamate uptake change in assay [4] was -11.6%. The molecule further came in with an inclusion score in assay [5] of 2. This molecule showed an aggregation suppression score in assay [6] of 0.57.

`NC(Cc1ccc(F)cc1)C(=O)O` (centres undefined): the rescue above control in assay [2] came out at 3.95. Further, the inhibition of aggregation in assay [3] is 75%. Further, the glutamate uptake change in assay [4] came to 15.5%. Besides, the inclusion score in assay [5] came to 2. This molecule came in with an aggregation suppression score in assay [6] of 1.47. Further, the luciferase signal in assay [1] was 100 AU (inactive).

The molecule `CC1(C)C2CC[C@]3(C)C(C(=O)C=C4[C@@H]5C[C@@](C)(C(=O)O)CC[C@]5(C)CC[C@]43C)[C@@]2(C)CC[C@@H]1O` (some centres undefined) yielded a rescue above control in assay [2] of 12. Besides, the inhibition of aggregation in assay [3] came to 25.7%. In assay [4], the glutamate uptake change was -84.4%. Further, the aggregation suppression score in assay [6] was 1.4.

`CC(=O)Oc1ccc2c(c1)CCC1C2CC[C@@]2(C)C1CC[C@@H]2OC(C)=O` (some centres undefined) yielded a rescue above control in assay [2] of 6.23. In assay [3], the inhibition of aggregation was determined as 65.2%. Further, in assay [4], the glutamate uptake change is -3%. This molecule also gave an aggregation suppression score in assay [6] of 0.34.

Molecule `C=C(C)[C@H]1CC=C(C(=O)O)CC1` returned a rescue above control in assay [2] of -1.74. Moreover, the inhibition of aggregation in assay [3] was -3.17%. In assay [4], the glutamate uptake change was -7.46%. The inclusion score in assay [5] was determined as 2. The molecule further returned an aggregation suppression score in assay [6] of 0.107. Besides, the luciferase signal in assay [1] is 24 AU (inactive).

For the molecule `COC1=CC(C)[C@@H]2C[C@H]3OC(=O)C[C@H]4C(C)=C(OC)C(=O)C([C@@]34C)[C@@]2(C)C1=O` (some centres undefined), the rescue above control in assay [2] was -7.37. Besides, the inhibition of aggregation in assay [3] is -1.96%. For the same molecule, the glutamate uptake change in assay [4] amounted to 12.8%. In assay [5], this molecule came in with an inclusion score of 2. In assay [6], this molecule returned an aggregation suppression score of 1.57.

With `COc1ccc([C@@H]2CC(=O)c3c(O)cc(O[C@@H]4O[C@H](CO[C@H]5O[C@@H](C)[C@H](O)[C@@H](O)[C@H]5O)[C@@H](O)[C@H](O)[C@H]4O)cc3O2)cc1O`, the rescue above control in assay [2] was -5.33. The inhibition of aggregation in assay [3] came to 83.3%. In assay [4], the glutamate uptake change is 7.48%. The same molecule gave an inclusion score in assay [5] of 2. The same molecule showed an aggregation suppression score in assay [6] of 1.41.
